Assay results taken from the supplement of paper PMC10981050.
Values joined by “and” are separate entries in the source; they are usually repeats but may differ in a detail not shown here. Identical values can stand only once.

Legend:
Assay in all cases: cell viability relative to vehicle control; higher = less cytotoxic
Conditions in all cases: 10 µM
[1] = system: K562
In short: (§1)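 Screening covered the Selleck bioactive, kinase and epigenetic probe libraries, less identity-inconsistent compounds, on CRISPR-edited mutant clones and isogenic wild-type clones of four leukaemia lines. Cells, at 2000 per well in 50 µL medium, received a single 10 µM acoustically dispensed dose. After 48 h the supernatant was removed and CellTiter-Glo luminescence was read. Viability was analysed in Genedata Screener as percent of the on-plate vehicle control.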

[2] = system: MARIMO
In short: as §1

[3] = system: MOLM14
In short: as §1

[4] = system: OCI-AML2
In short: as §1

CC(C(=O)Nc1cccc(/N=C/c2c(O)ccc3ccccc23)c1)c1ccccc1 (stereo not given) [Salermide]
cell viability ([1]; SRSF2 genotype: SRSF2 P95H/wt): 82.7% and 84.2% | cell viability ([1]; SRSF2 genotype: SRSF2 wt/wt): 83.2% | cell viability ([2]; SRSF2 genotype: SRSF2 P95H/wt): 90.8% | cell viability ([2]; SRSF2 genotype: SRSF2 wt/wt): 93.8% | cell viability ([3]; SRSF2 genotype: SRSF2 P95H/wt): 104% | cell viability ([3]; SRSF2 genotype: SRSF2 wt/wt): 101% | cell viability ([4]; SRSF2 genotype: P95H/wt): 88.6% | cell viability ([4]; SRSF2 genotype: wt/wt): 90.3%

O=C(O)c1ccc2c(c1)nc(Nc1cccc(Cl)c1)c1ccncc12 [cx-4945 (Silmitasertib)]
cell viability ([1]; SRSF2 genotype: SRSF2 P95H/wt): 49.9% and 60.1% | cell viability ([1]; SRSF2 genotype: SRSF2 wt/wt): 63.7% | cell viability ([2]; SRSF2 genotype: SRSF2 P95H/wt): 49.7% | cell viability ([2]; SRSF2 genotype: SRSF2 wt/wt): 47.3% | cell viability ([3]; SRSF2 genotype: SRSF2 P95H/wt): 26.9% | cell viability ([3]; SRSF2 genotype: SRSF2 wt/wt): 34% | cell viability ([4]; SRSF2 genotype: P95H/wt): 5.84% | cell viability ([4]; SRSF2 genotype: wt/wt): 22.2%

CC1(C)C[C@@H]1C(=O)N/C(=C\CCCCSC[C@H](N)C(=O)O)C(=O)O [Cilastatin]
cell viability ([1]; SRSF2 genotype: SRSF2 P95H/wt): 104% and 93.4% | cell viability ([1]; SRSF2 genotype: SRSF2 wt/wt): 105% | cell viability ([2]; SRSF2 genotype: SRSF2 P95H/wt): 97% | cell viability ([2]; SRSF2 genotype: SRSF2 wt/wt): 100% | cell viability ([3]; SRSF2 genotype: SRSF2 P95H/wt): 104% | cell viability ([3]; SRSF2 genotype: SRSF2 wt/wt): 103% | cell viability ([4]; SRSF2 genotype: P95H/wt): 102% | cell viability ([4]; SRSF2 genotype: wt/wt): 110%

OC[C@H]1O[C@@H](c2ccc(F)c(Cc3cc4ccccc4s3)c2)[C@H](O)[C@@H](O)[C@@H]1O [Ipragliflozin (ASP1941)]
cell viability ([1]; SRSF2 genotype: SRSF2 P95H/wt): 96.6% and 98.5% | cell viability ([1]; SRSF2 genotype: SRSF2 wt/wt): 102% | cell viability ([2]; SRSF2 genotype: SRSF2 P95H/wt): 95.6% | cell viability ([2]; SRSF2 genotype: SRSF2 wt/wt): 95.8% | cell viability ([3]; SRSF2 genotype: SRSF2 P95H/wt): 101% | cell viability ([3]; SRSF2 genotype: SRSF2 wt/wt): 99.4% | cell viability ([4]; SRSF2 genotype: P95H/wt): 99.1% | cell viability ([4]; SRSF2 genotype: wt/wt): 95.1%

C[C@@H]1O[C@@H](O[C@H]2[C@H](O[C@H]3CC[C@@]4(C)[C@@H](CC[C@]5(C)[C@@H]4CC=C4[C@@H]6CC(C)(C)CC[C@]6(C(=O)O)CC[C@]45C)[C@]3(C)CO)OC[C@H](O)[C@@H]2O)[C@H](O)[C@H](O)[C@H]1O
cell viability ([1]; SRSF2 genotype: SRSF2 P95H/wt): 33.7% and 24.8% | cell viability ([1]; SRSF2 genotype: SRSF2 wt/wt): 40.6% | cell viability ([2]; SRSF2 genotype: SRSF2 P95H/wt): 71.8% | cell viability ([2]; SRSF2 genotype: SRSF2 wt/wt): 74.1% | cell viability ([3]; SRSF2 genotype: SRSF2 P95H/wt): 39% | cell viability ([3]; SRSF2 genotype: SRSF2 wt/wt): 45.4% | cell viability ([4]; SRSF2 genotype: P95H/wt): 45% | cell viability ([4]; SRSF2 genotype: wt/wt): 48.8%
